The term AC50 denotes the concentration at which the activity in the assay is half-maximal.

The source made the active and inactive calls. How the source made its calls: active means hit-call score of the fitted dose curve at least 0.9, where 1 is the maximum; inactive means score below 0.9.

The assay is described as follows: ATG_TAL_CIS: Attagene CIS-FACTORIAL HepG2 Assay for human TAL Basal Promoter (AID 2282966). To be noted: HepG2 Attagene cis-factorial TAL promoter reporter; actives raise or lower the signal. The procedure: ATG_CIS is a cell-based, multiplexed-readout assay that uses HepG2, a human liver cell line, with measurements taken at 24 hours after chemical dosing in a 24-well plate.ATG_TAL_CIS is one of 52 assay component(s) measured or calculated from the ATG_CIS assay. It is designed to make measurements of mRNA induction, a form of inducible reporter, as detected with fluorescence intensity signals by Reverse transcription polymerase chain reaction (RT-PCR) and Capillary electrophoresis technology.Data from the assay component ATG_TAL_CIS was analyzed into 1 assay endpoint. This assay endpoint, ATG_TAL_CIS, was analyzed with bidirectional fitting relative to DMSO as the negative control and baseline of activity. Using a type of inducible reporter, measures of mRNA for gain or loss-of-signal activity can be used to understand the background control at the transcription factor-level as they relate to the gene . Furthermore, this assay endpoint can be referred to as a secondary readout, because this assay has produced multiple assay endpoints where this one serves a background control function. To generalize the intended target to other relatable targets, this assay endpoint is annotated to the background measurement intended target family, where the subfamily is internal marker.
Human liver HepG2 cells are transiently transfected with multiple reporter transcription units (MRTUs) in 6-well plates using FuGene 6 reagent (Roche; 3 ml FuGene/1 mg DNA). The MRTU constructs are regulated by a cis-regulating element (promoter). […] A major difference between the CIS and TRANS system is that in CIS activities of endogenous TFs are measured, whereas the TRANS assay evaluates changes in activities of exogenous, chimeric NR-Gal4 proteins. […] At the end of 24 hour incubation, total RNA was isolated using TriZol reagent (Invitrogen). The isolated RNA is then reverse-transcribed using oligo(dT) primer and Mo-MLV reverse transcriptase (Invitrogen) with DNAse I (Ambion) treatment for 30 min. The one-tenth of the produced cDNA was amplified by PCR using Taq DNA polymerase (Invitrogen) and two reporter sequence-specific primers. The PCR products were fluorescently labeled by primer extension with 6-arboxyfluorescein (6-FAM) 5'-labeled reporter sequence-specific primer (2 min at 95 C, 20 s at 68 C and 10 min at 72 C) and these products were digested with 5U of HpaI (New England Biolabs) for 2h at 37 C. The fragments were purified using Qiaquick PCR columns (Qiagen), analyzed on an ABI 3130xL genetic analyzer (Applied Biosystems) with peak positions identified by using a set of X-rhodamine (ROX)-labeled MapMarker1000 molecular weight standards (BioVentures). The raw capillary electrophoresis data was processed using Attagraph software (Attagene).
Regarding `Cc1cc(=O)oc2cc(N(C)C)ccc12`, the result was inactive. Still for that read-out and setting: to `CC[N+](C)(CC)CC` belongs “inactive”; to `Cc1cc(CCC(=O)OCCOCCOCCOC(=O)CCc2cc(C)c(O)c(C(C)(C)C)c2)cc(C(C)(C)C)c1O`, “inactive”; to `COCCOC(=O)c1ccccc1C(=O)OCCOC`, “inactive”. Still for that read-out and setting: to `CCCC(=O)OC(C)(C)Cc1ccccc1` belongs “inactive”; to `O=C(O)CCCCCCCCCCCC(=O)O`, “inactive”; to `CCCCSCCCC`, “inactive”. Same read-out and setting: to `C[Si](C)(C)O[Si](C)(C)C` belongs “inactive”; to `CCC(=O)O[C@@H]1C[C@H]2CC[C@]1(C)C2(C)C`, “inactive”.

Consider `CCCCCCC(C)(C)S`, for which the result was inactive.

Take `COc1ccccc1[N+](=O)[O-]`: the result was inactive. On the same count and under the same terms, the same measure for `C1=CC2C3C=CC(C3)C2C1` (stereo not given): “inactive”; for `CS(=O)(=O)OCCCCOS(C)(=O)=O`: “inactive”; for `C=CCOC(=O)CCCCCC`: “inactive”. Still for that read-out and setting: the same measure for `CC1C2CC(CC2C2CCCC(O)C2)C1(C)C` (stereo not given): “inactive”; for `CN(c1nccc(=O)[nH]1)C1CCN(c2nc3ccccc3n2Cc2ccc(F)cc2)CC1`: “inactive”. As to `C=CCCC(=O)/C=C/C1C(C)=CCCC1(C)C` (stereo not given), the outcome was inactive. `CC(C)OCCO`: the outcome was inactive. As to `CCNCCO`, the call was inactive. On the same count and under the same terms, to `CC(=O)C(C)O` (stereo not given) belongs “inactive”. Turning to `Brc1ccc(Br)c(Br)c1`, the outcome was inactive. With `CN(C)C(=O)Nc1ccc(Oc2ccc(Cl)cc2)cc1`, the molecule was called inactive. On the same count and under the same terms, to `[Cl][Au]([Cl])[Cl]` belongs “inactive”. Regarding `CC=Cc1ccc(OCC)c(O)c1`, the molecule was classed as inactive.

Consider `CC(C)(C)c1ccc(C(=O)O)cc1`, for which the molecule was classed as inactive.

For the molecule `CCCCC(CC)COC(=O)c1ccc(O)cc1` (stereo not given), the molecule was classed as inactive. Regarding `CCCCCCCCCCCCCCCC(=O)OC/C=C(C)/C=C/C=C(C)/C=C/C1=C(C)CCCC1(C)C`, the call was inactive.

As for `COC(C)(C)CCCC(C)CC=O` (stereo not given), the result was inactive.

Turning to `Cc1c(Cl)cccc1[N+](=O)[O-]`, the molecule was classed as inactive. Consider `CCCCCC(C=O)=Cc1ccccc1`, for which the call was inactive. On the same count and under the same terms, to `c1ccc2[nH]cnc2c1` belongs “inactive”; to `CCCCCCCCCCCC(=O)OCC(O)CO` (stereo not given), “inactive”. As to `Clc1ccc(C(c2ccccc2Cl)C(Cl)Cl)cc1` (stereo not given), the AC50 is 23.7 µM (active). On to `COc1cccc(OC)c1O`, for which the outcome was inactive.

As for `CC1=CC[C@@]23C[C@@H]1C(C)(C)[C@@H]2CC[C@H]3C`, the result was inactive. Still for that read-out and setting: to `CCCCCCCCCCCC(=O)OC[C@@H](O)[C@H]1OC[C@H](O)[C@H]1O` belongs “inactive”. For the molecule `Cc1ccc(S(N)(=O)=O)cc1`, the outcome was inactive. Still for that read-out and setting: to `CCOC(=O)CN` belongs “inactive”. As to `N[C@@H](Cc1cc(I)c(Oc2cc(I)c(O)c(I)c2)c(I)c1)C(=O)O`, the molecule was called inactive. As for `COc1cc(Cl)c(OC)cc1N`, the result was inactive.
